Compound activity from PubChem.
TRPV1 agonist: activates the human vanilloid receptor TRPV1; Q8NER1; TRPV1-expressing cells, Fluo-8 calcium influx, agonist mode; activation, % at 8.33 µM; actives 0.19% (n = 320,000); AID 540275; in the data active means activation above about 80%; inconclusive means between about 30% and that limit; further: 0% is about no effect
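TRPV1-expressing cells were cultured overnight at 35.5C and loaded with Fluo-8 calcium dye for 40 to 90 min at room temperature. After a 10 s baseline, compound was added and calcium influx was read kinetically for 3 min (ex 480/em 520 nm).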
hERG WT inh: blocks the wildtype human KCNH2 potassium channel. Q12809. U2OS, BacMam KCNH2, thallium flux FluxOr; active compounds read low. activity change, % at 1.84 µM. actives 0.37% (n = 340,000). AID 720551;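 active means maximum activity change below -70%; inconclusive means maximum activity change between -70% and -50%; inactive means maximum activity change above -50%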; further: on the % scale 0 is the no-effect control and ±100 the full control effect
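U2OS cells transduced with wild-type KCNH2 virus are loaded with FluxOr dye for 45 min, and thallium flux is measured in kinetic reads before and after stimulation buffer. Rate constants are normalized to DMSO controls.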
KCNH2 3.1 block: inhibitors of human KCNH2 3.1 potassium channel isoform. U2OS KCNH2 3.1, thallium flux FluxOr; active compounds read low. activity change, % (tested at about 1.8 µM). actives 0.95% (n = 340,000). AID 720553;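 active means maximum activity change below -70%; inconclusive means maximum activity change from -70% to -50%; inactive means maximum activity change above -50%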;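 further: thallium influx rate constant from kinetic fluorescence after stimulation buffer; on the % scale 0 is the no-effect control and ±100 the full control effect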
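Thallium flux via FluxOr fluorescence (Red40 quencher, 45 min loading) in U2OS cells virally expressing the KCNH2 3.1 isoform (1.77 x 10^8 /mL virus, overnight at 37 C). Rate constants from 2-min kinetic reads post-stimulation, normalised to positive and negative controls.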
TRPV1 PAM: potentiators of human vanilloid receptor 1 (TRPV1). TRPV1-expressing cells, Fluo-8 calcium influx, capsaicin EC20 potentiation. potentiation, % at 8.33 µM. actives 0.02% (n = 320,000). AID 540277; in the data active means potentiation above about 80%; inconclusive means between about 30% and that limit; further: 0% is about no effect
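TRPV1-expressing cells were cultured overnight at 35.5C and loaded with Fluo-8 calcium dye for 40 to 90 min at room temperature. After a 10 s baseline, compound was added and calcium influx was read kinetically for 3 min (ex 480/em 520 nm).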
* marks the source's active call; other numbers are inactive results; i = inactive; ? = inconclusive; . = no result given; ! = a repeat was not active. Only some compounds are listed: those with a hit (about 1.2% of all), similar ones and a draw of the others.

SMILES | TRPV1 agonist | hERG WT inh | KCNH2 3.1 block | TRPV1 PAM
CCCc1c(C)[nH]c2ccc(C(=O)O)cc2c1=S | -7 | -82* | 4 | ?
O=C1OC(c2ccc3ccccc3c2O)(c2ccc3ccccc3c2O)c2ccccc21 | . | 0 | 11 | .
O=C(CN1CCN(C(=O)CNC(=O)c2ccc3c(c2)OCO3)CC1)Nc1ccccc1Cl | 16 | 2 | -4 | -21
CC(C)(C)c1ccc(NC(=O)N2CCCN(c3ccc([N+](=O)[O-])cn3)CC2)cc1 | 92* | 0 | -15 | -16
CCOc1ccc(C(=O)Nc2ccc(S(=O)(=O)N3C[C@@H]4C[C@@H](C3)c3cccc(=O)n3C4)cc2)cc1 | 3 | 2 | -16 | 2
CCCn1c(N2CCN(C(=O)Nc3ccccc3)CC2)nc2ccccc21 | ? | 10 | -105* | 3
CCCCCCCC(=O)N/N=C/c1cccnc1 | ? | -7 | -7 | -21
CC(NC(=O)c1ccc(N)cc1)c1ccccc1 (stereo unspecified) | 0 | -3 | 28 | 0
O=C(NCc1cccnc1)c1cc(Cl)ccc1[N+](=O)[O-] | 8 | -36 | 10 | -4
COc1ccc(N2CCN(CCCNC(=O)CCC(=O)N3CCOc4ccc(Cl)cc43)CC2)cc1 | -2 | 36 | -80* | -11
O=C(NCC1CCCO1)c1cncc(Br)c1 (stereo unspecified) | -6 | -16 | -145* | 15
CCOC(=O)C1(CCc2ccccc2)CCN(Cc2ccc(OC)cc2)CC1 | 8 | -136* | -111* | 1
COc1ccccc1CNC(=O)CCC(=O)Nc1nnc(C)s1 | 0 | -298* | -4 | 2
Cc1cc(OCCCn2c(CCNC(=O)C3CCCCC3)nc3ccccc32)ccc1Cl | 13 | . | . | -2
COc1ccc(OC)c(NC2c3ncccc3C(=O)N2Cc2ccco2)c1 (stereo unspecified) | -3 | 6 | -80* | 23
CC1CCCCN1C(=O)c1ccc(NC(=O)c2ccccc2Cl)cc1 (stereo unspecified) | 0 | -202* | ? | 5
Cn1c2ccccc2c2ncn(Cc3ccco3)c(=O)c21 | -3 | -22 | 2 | 1
O=[N+]([O-])c1c(Nc2ccccc2)ccc2nonc12 | -1 | -3 | 7 | 0
O=C(CN1CCC(C(O)(c2ccccc2)c2ccccc2)CC1)Nc1ccccc1 | 3 | 9 | -80* | ?
CCS(=O)(=O)NCC(c1ccco1)N1CCN(c2ccccc2F)CC1 (stereo unspecified) | 4 | -3 | 0 | -8
CN(C)c1ccc(/C=C(/C#N)C(=O)NCc2ccccc2)o1 | ? | -2 | . | -11
CC1=CC(C)(C)NC(=S)N1c1ccc(N(C)C)cc1 | . | 2 | -29 | .
CC(=O)c1cccc(NC(=O)/C=C/c2ccc([N+](=O)[O-])s2)c1 | 84* | -2 | -8 | -18
CCOc1ccc(/C=N/NC(=O)c2csc(C)c2C)c(OCC)c1 | 10 | -8 | -81* | -3
Cc1ccc(C(=O)Nc2nc(C)c(C(=O)N(C)C)s2)o1 | -1 | -12 | -14 | 12
SMILES | TRPV1 agonist | hERG WT inh | KCNH2 3.1 block | TRPV1 PAM
CC(C)c1ccc(NC(=O)c2cc(Br)ccc2Br)cc1 | 25 | -7 | 1 | -10
COCCN(C/C=C/c1ccccc1)C/C=C/c1ccccc1 | 23 | 29 | -79* | -20
COc1cc(C(C(=O)Nc2c(C)cccc2C)N(C)C(=O)c2ccc(-n3cnnn3)cc2)ccc1O (stereo unspecified) | -1 | 2 | 7 | 8
CC(C)c1ccc(OCC(=O)Nc2ccncc2)cc1 | 95* | -6 | -4 | -14
N#Cc1ccccc1CSc1nnc(Cc2ccccc2)o1 | -1 | i | 11 | 9
CCOc1ccc(CN(C)CC(=O)NCc2ccccc2)cc1 | 8 | 0 | -87* | -2
O=C(CSc1ccc(Cl)cc1)N1CCN(c2ccc([N+](=O)[O-])cc2Cl)CC1 | 2 | ? | -88* | 0
O=C(c1ccc([N+](=O)[O-])cc1)N(Cc1ccc(Br)cc1)N1C(=O)CCCC1=O | -1 | -84* | ? | -7
